Among the data in PubChem BioAssay (EPA / NIEHS) are outcome and AC50 values, retold here.

The structures appear in SMILES notation. Calls of active or inactive are those of the source. Rule for the calls: active = hit-call score of the fitted dose curve at least 0.9, where 1 is the maximum; inactive = score below 0.9.

Details in all cases: mRNA level, 48 h; actives raise or lower the signal
Read-out in assay [1]: Heat shock 70 kDa protein 1 (HSPA1A), gene 3303
Nature of the assay: LTEA_HepaRG_HSPA1A: Life Technologies and Expression Analysis (LTEA) Assay for Heat shock 70 kDa protein 1 (HSPA1A) using HepaRG (AID 2283502). In a few lines:
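HSPA1A induction in human HepaRG liver cells is measured after 48 h of chemical treatment (100 uM maximum, 0.5% DMSO vehicle). Expression comes from qRT-PCR normalized to endogenous controls.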

Read-out in assay [2]: Hypoxia-inducible factor 1-alpha (Homo sapiens) (UniProt Q16665)
Nature of the assay: LTEA_HepaRG_HIF1A: Life Technologies and Expression Analysis (LTEA) Assay for Hypoxia-inducible factor 1 (HIF1A) Trancription factor using HepaRG (AID 2283503). In a few lines:
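HepaRG, 48 h exposure, 8-pt half-log series from 100 uM, 0.5% DMSO vehicle, duplicates. Readout: HIF1A transcript by qRT-PCR (Fluidigm array), housekeeping-normalised. Bidirectional curve fit vs DMSO baseline.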

Read-out in assay [3]: 3-Hydroxy-3-Methylglutaryl-CoA Synthase 2 (HMGCS2), HMGCS2 (gene 3158)
Nature of the assay: LTEA_HepaRG_HMGCS2: Life Technologies and Expression Analysis (LTEA) Assay for 3-Hydroxy-3-Methylglutaryl-CoA Synthase 2 (HMGCS2) using HepaRG (AID 2283504). The method in brief:
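HepaRG, plated 48 h then switched to serum-free induction media; cmpd 8-pt, max 100 uM, 1/2-log, 0.5% DMSO, n=2, 48 h. HMGCS2 mRNA by Fluidigm TaqMan qRT-PCR, ACTB/GAPDH/POLR2A norm; bidirectional fit vs DMSO.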

Read-out in another assay: HGF (gene 3082)
Nature of the assay: LTEA_HepaRG_HGF: Life Technologies and Expression Analysis (LTEA) Assay for Hepatocyte Growth Facto (HGF) using HepaRG (AID 2283505). In a few lines: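 Read-out is HGF transcript level by qRT-PCR, normalized to three housekeeping genes, fitted bidirectionally against 0.5% DMSO vehicle. Human HepaRG cells received test chemicals for 48 h at up to 100 uM.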

Read-out in assay [4]: Insulin Like Growth Factor 1 (IGF1), IGF1 (gene 3479)
In words: LTEA_HepaRG_IGF1: Life Technologies and Expression Analysis (LTEA) Assay for Insulin Like Growth Factor 1 (IGF1) using HepaRG (AID 2283506). In a few lines: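 Using human HepaRG liver cells, IGF1 transcript induction or suppression is measured 48 h after dosing across eight concentrations capped at 100 uM. Values derive from bidirectional concentration-response fitting with DMSO as baseline.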

Read-out in assay [5]: Intercellular Adhesion Molecule 1 (ICAM1), ICAM1 (gene 3383)
In words: LTEA_HepaRG_ICAM1: Life Technologies and Expression Analysis (LTEA) Assay for Intercellular Adhesion Molecule 1 (ICAM1) using HepaRG (AID 2283507). In a few lines: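 Readout is qRT-PCR mRNA level, normalized to three housekeeping genes and fitted bidirectionally against 0.5% DMSO vehicle. Human HepaRG cultures received compound for 48 h, top concentration 100 uM with half-log dilutions.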

Read-out in assay [6]: Interleukin 6 (IL6), IL6 (gene 3569)
In words: LTEA_HepaRG_IL6: Life Technologies and Expression Analysis (LTEA) Assay for Interleukin 6 (IL6) using HepaRG (AID 2283509). The method in brief: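 HepaRG, ~100,000 cells/well, 48 h pre-culture; serum-free induction medium; cmpd 8-pt half-log from 100 uM, 0.5% DMSO, duplicate, 48 h. Lysis in RLT, TaqMan qRT-PCR; gain or loss vs DMSO.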

Read-out in assay [7]: Interleukin 6 Receptor (IL6R), IL6R (gene 3570)
In words: LTEA_HepaRG_IL6R: Life Technologies and Expression Analysis (LTEA) Assay for Interleukin 6 Receptor (IL6R) using HepaRG (AID 2283510). The method in brief: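 Concentration-response in human liver HepaRG cells: eight concentrations from 100 uM downward by half-logs, 48 h exposure, 0.5% DMSO vehicle. IL6R mRNA change measured by qRT-PCR and fitted in both directions relative to vehicle.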

Read-out in assay [8]: Potassium channel subfamily K member 1 (KCNK1), KCNK1 (gene 3775)
In words: LTEA_HepaRG_KCNK1: Life Technologies and Expression Analysis (LTEA) Assay for Potassium channel subfamily K member 1 (KCNK1) using HepaRG (AID 2283511). The method in brief:
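Gain or loss of KCNK1 mRNA is the read-out, quantified by qRT-PCR against three housekeeping genes after 48 h chemical treatment of human HepaRG liver cells. Concentrations ran from 100 uM downward in half-log steps, vehicle 0.5% DMSO.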

Read-out in assay [9]: Keratin 19 (KRT19), KRT19 (gene 3880)
In words: LTEA_HepaRG_KRT19: Life Technologies and Expression Analysis (LTEA) Assay for Keratin 19 (KRT19) using HepaRG (AID 2283512). In a few lines:
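KRT19 transcript levels, measured by Fluidigm qRT-PCR against three housekeeping genes, are fitted for gain or loss of signal relative to DMSO. Human HepaRG cells receive test chemicals (top 100 uM, half-log steps, 0.5% DMSO) for 48 hours.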

Read-out in assay [10]: JUN Transcription Factor, JUN (gene 3725)
Nature of the assay: LTEA_HepaRG_JUN: Life Technologies and Expression Analysis (LTEA) Assay for JUN Transcription Factor using HepaRG (AID 2283513). In a few lines:
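Human HepaRG liver cells receive test chemicals in 0.5% DMSO for 48 h across an eight-point range topping at 100 uM. Expression changes in JUN are scored in both directions against the DMSO vehicle.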

Read-out in assay [11]: Lipase C (LIPC), LIPC (gene 3990)
In words: LTEA_HepaRG_LIPC: Life Technologies and Expression Analysis (LTEA) Assay for Lipase C (LIPC) using HepaRG (AID 2283514). In a few lines: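 Read-out is LIPC transcript level by TaqMan qRT-PCR, normalized to three housekeeping genes, after 48 h chemical treatment of human HepaRG liver cells. Curves span eight concentrations topping at 100 uM; activity in either direction scored relative to 0.5% DMSO.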

Read-out in assay [12]: Lipoprotein lipase (LPL), LPL (gene 4023)
In words: LTEA_HepaRG_LPL: Life Technologies and Expression Analysis (LTEA) Assay for Lipoprotein lipase (LPL) using HepaRG (AID 2283515). In a few lines:
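Read-out is LPL transcript level by qRT-PCR, normalized to three housekeeping genes and fitted bidirectionally against the DMSO control. Human HepaRG cells received chemicals for 48 h at up to 100 uM.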

Read-out in assay [13]: MicroRNA 122 (MIR122), gene 406906
Nature of the assay: LTEA_HepaRG_MIR122: Life Technologies and Expression Analysis (LTEA) Assay for MicroRNA 122 (MIR122) using HepaRG (AID 2283516). Note: the transcript read is the microRNA miR-122. In a few lines:
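HepaRG, 48 h exposure, 8-pt half-log from 100 uM, 0.5% DMSO; TaqMan qRT-PCR; bidirectional fit vs DMSO.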

Read-out in assay [14]: matrix metalloproteinase-10 (MMP10), MMP10 (gene 4319)
Nature of the assay: LTEA_HepaRG_MMP10: Life Technologies and Expression Analysis (LTEA) Assay for matrix metalloproteinase-10 (MMP10) using HepaRG (AID 2283517). The method in brief: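 Gain or loss of MMP10 mRNA is fitted relative to the 0.5% DMSO vehicle. The human hepatic line HepaRG receives a 48-hour serum-free exposure, in duplicate, with a maximum concentration of 100 uM.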

Read-out in assay [15]: matrix metalloproteinase-3 (MMP3), MMP3 (gene 4314)
In words: LTEA_HepaRG_MMP3: Life Technologies and Expression Analysis (LTEA) Assay for matrix metalloproteinase-3 (MMP3) using HepaRG (AID 2283519). In a few lines: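 HepaRG, human; 48 h dosing, 8 conc. (max 100 uM, half-log), duplicate, 0.5% DMSO. Readout: MMP3 transcript by Fluidigm TaqMan qRT-PCR, ACTB/GAPDH/POLR2A-normalised. Gain or loss fitted vs DMSO.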

Read-out in assay [16]: Paternally Expressed 10 (PEG10), PEG10 (gene 23089)
Nature of the assay: LTEA_HepaRG_PEG10: Life Technologies and Expression Analysis (LTEA) Assay for Paternally Expressed 10 (PEG10) using HepaRG (AID 2283520).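 For AC50: PEG10 transcript by qRT-PCR normalised to ACTB GAPDH and POLR2A.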 The method in brief:
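Chemicals tested on HepaRG cells for 48 h, highest concentration 100 uM. PEG10 expression assessed by qRT-PCR relative to DMSO control.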

Read-out in assay [17]: Insulin-like growth factor-binding protein 1 (IGFBP1), IGFBP1 (gene 3484)
Nature of the assay: LTEA_HepaRG_IGFBP1: Life Technologies and Expression Analysis (LTEA) Assay for Insulin-like growth factor-binding protein 1 (IGFBP1) using HepaRG (AID 2283508). In a few lines:
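Thawed HepaRG cells are plated for 48 h, switched to serum-free induction medium, then dosed in duplicate for another 48 h (100 uM top, half-log steps). Lysates in RLT go to qRT-PCR, and gain or loss of signal is fitted relative to vehicle.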

Read-out in assay [18]: Nuclear factor NF-kappa-B p105 subunit (Homo sapiens) (UniProt P19838)
Nature of the assay: LTEA_HepaRG_NFKB1: Life Technologies and Expression Analysis (LTEA) Assay for Nuclear Factor Kappa B Subunit 1 (NFKB1) using HepaRG (AID 2283521). In a few lines:
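Differentiated human HepaRG cells were exposed for 48 h in serum-free induction medium to eight concentrations (top 100 uM, half-log steps, 0.5% DMSO), in duplicate. NFKB1 mRNA was measured by TaqMan qRT-PCR, normalized to ACTB/GAPDH/POLR2A, and fitted bidirectionally against DMSO.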

Read-out in a further assay: MYC, MYC (gene 4609)
Nature of the assay: LTEA_HepaRG_MYC: Life Technologies and Expression Analysis (LTEA) Assay for MYC using HepaRG (AID 2283518). The method in brief: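 HepaRG, ~100,000 cells/well, collagen I; 48 h plating; serum-free induction medium; 48 h dosing, duplicate, 100 uM top, half-log, 0.5% DMSO; total RNA → qRT-PCR MYC; gain/loss fit vs DMSO.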

Chain of Hypoxia-inducible factor 1-alpha (Homo sapiens) (Q16665 whole entry, looked up): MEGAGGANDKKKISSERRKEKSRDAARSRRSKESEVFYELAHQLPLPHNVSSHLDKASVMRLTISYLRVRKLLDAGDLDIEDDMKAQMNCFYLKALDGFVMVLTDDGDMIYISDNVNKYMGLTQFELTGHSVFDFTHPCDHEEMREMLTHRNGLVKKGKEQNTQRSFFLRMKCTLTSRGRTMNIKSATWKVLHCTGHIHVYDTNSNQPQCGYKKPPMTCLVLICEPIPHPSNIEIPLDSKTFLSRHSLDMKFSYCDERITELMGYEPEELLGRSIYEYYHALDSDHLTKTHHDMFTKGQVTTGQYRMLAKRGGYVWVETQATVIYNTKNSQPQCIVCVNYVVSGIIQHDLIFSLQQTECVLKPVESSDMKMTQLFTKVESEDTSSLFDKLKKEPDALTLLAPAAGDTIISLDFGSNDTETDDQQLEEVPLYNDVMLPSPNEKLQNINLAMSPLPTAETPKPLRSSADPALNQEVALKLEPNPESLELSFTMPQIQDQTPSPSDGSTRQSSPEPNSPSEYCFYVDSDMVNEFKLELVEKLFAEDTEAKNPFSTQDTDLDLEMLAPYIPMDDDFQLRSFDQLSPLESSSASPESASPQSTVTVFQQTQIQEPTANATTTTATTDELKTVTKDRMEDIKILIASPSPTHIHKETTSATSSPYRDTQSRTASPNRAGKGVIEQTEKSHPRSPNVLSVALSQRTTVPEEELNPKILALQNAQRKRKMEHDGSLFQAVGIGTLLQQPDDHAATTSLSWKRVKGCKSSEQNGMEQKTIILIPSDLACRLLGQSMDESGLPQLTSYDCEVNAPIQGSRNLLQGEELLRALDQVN
Chain of Nuclear factor NF-kappa-B p105 subunit (Homo sapiens) (P19838 whole entry, looked up): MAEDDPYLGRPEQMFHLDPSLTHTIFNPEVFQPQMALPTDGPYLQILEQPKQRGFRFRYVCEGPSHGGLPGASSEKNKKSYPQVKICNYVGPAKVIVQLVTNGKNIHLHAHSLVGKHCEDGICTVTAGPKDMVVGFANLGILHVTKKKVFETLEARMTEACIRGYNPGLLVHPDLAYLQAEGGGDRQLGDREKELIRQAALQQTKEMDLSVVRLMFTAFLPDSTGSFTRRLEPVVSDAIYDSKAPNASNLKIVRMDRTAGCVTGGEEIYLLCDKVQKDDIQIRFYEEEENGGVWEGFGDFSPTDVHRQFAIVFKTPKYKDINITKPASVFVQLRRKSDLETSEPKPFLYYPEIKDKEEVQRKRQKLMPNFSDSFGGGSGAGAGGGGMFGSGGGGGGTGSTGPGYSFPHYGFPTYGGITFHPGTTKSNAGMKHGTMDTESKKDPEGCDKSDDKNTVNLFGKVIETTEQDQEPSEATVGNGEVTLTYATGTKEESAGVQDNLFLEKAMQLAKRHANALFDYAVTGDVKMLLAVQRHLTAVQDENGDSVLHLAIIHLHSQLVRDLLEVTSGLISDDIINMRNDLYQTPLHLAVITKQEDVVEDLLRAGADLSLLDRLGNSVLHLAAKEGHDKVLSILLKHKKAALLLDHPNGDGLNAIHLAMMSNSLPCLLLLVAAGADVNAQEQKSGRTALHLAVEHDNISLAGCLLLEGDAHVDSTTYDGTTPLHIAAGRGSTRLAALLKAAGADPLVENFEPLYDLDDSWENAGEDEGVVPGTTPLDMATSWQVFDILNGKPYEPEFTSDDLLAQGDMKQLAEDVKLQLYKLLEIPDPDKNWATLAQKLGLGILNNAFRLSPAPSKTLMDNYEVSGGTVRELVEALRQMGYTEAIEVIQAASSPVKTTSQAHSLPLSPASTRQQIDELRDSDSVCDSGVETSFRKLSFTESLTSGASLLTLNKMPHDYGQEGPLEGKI

`CCC(=O)Nc1ccc(Cl)c(Cl)c1`: the result (in assay [1]; in assay [2]; in assay [3]; with HGF (gene 3082); in assay [4]; in [5]) was inactive. Besides, the call in assay [6], in assay [7], in [8], in assay [10], in [11] and in assay [12] was inactive. Besides, the call in assay [13], in [14] and in assay [15] was inactive. The results for the AC50 in assay [9] and in assay [16] were 41.4 µM (active) and 65 µM (active), respectively.
For the molecule `CCCCSP(=O)(SCCCC)SCCCC`, the molecule was classed as inactive (in assay [1]; in assay [2]; with HGF (gene 3082); in assay [5]; in [6]; in assay [7]). Besides, the result in assay [8], in assay [13], in assay [14], in assay [15] and in [16] was inactive. The AC50 (commonly the concentration at which the activity in the assay is half-maximal) in assay [3] was 50 µM (active); in [4], 65.7 µM (active); in [9] it was 1.7 µM (active); in assay [11] it was 83.6 µM (active); in assay [12], 68.5 µM (active).
As for `C#CCC1=C(C)C(OC(=O)C2C(C=C(C)C)C2(C)C)CC1=O` (centres undefined), the call (in assay [1]; in assay [2]; in assay [3]; with HGF (gene 3082); in [5]; in assay [6]) was inactive. For the same molecule, the outcome in assay [7], in assay [8], in assay [9], in assay [10], in assay [11] and in [12] was inactive. For the same molecule, the molecule was called inactive in assay [13], in assay [14] and in assay [16]. Moreover, the values for the AC50 in [4] and in assay [15] were 71 µM (active) and 81.9 µM (active), respectively.
Consider `COP(=O)(OC)C(O)C(Cl)(Cl)Cl` (centres undefined), for which the result (in [1]; in [3]; with HGF (gene 3082); in [4]; in [5]; in assay [17]) was inactive. The molecule was called inactive in [6], in assay [7], in [8], in [9], in assay [11] and in assay [12]. The call in assay [13], in assay [14], in assay [15], in assay [16] and in assay [18] was inactive.
`CNc1cnn(-c2cccc(C(F)(F)F)c2)c(=O)c1Cl`: the outcome (in [1]; in assay [2]; with HGF (gene 3082); in assay [5]; in [7]; in assay [8]) was inactive. Moreover, the outcome in assay [11], in assay [12], in assay [13], in assay [14], in assay [15] and in [18] was inactive. Moreover, the AC50 in assay [3] was 9.92 µM (active); in assay [4] it was 36.9 µM (active); in [6], 50 µM (active); in assay [9], 14.5 µM (active); in [16], 32 µM (active).
Regarding `CC(Oc1cccc(Cl)c1)C(=O)O` (centres undefined), the result (in assay [2]; in assay [3]; with HGF (gene 3082); in assay [5]; in [6]; in assay [7]) was inactive. Also, the molecule was called inactive in assay [8], in assay [9], in assay [11], in [12], in assay [13] and in assay [14]. The outcome was “inactive” with MYC, MYC (gene 4609); “inactive” in assay [15]; “inactive” in assay [16].
